Results: PubChem BioAssay AID1159580 (chemical genetic matrix, 2015)
Where “and” joins values, the source holds several entries; their conditions need not be identical. Equal values may be shown once. Screen size: about 5,500 compounds; about 2,000 (36%) were called active. Not shown: some 18% with an inconclusive outcome. Cut-off read from the data, not from the text of the source: active = normalized growth mostly below about 0.91 (no sharp cut-off); inconclusive = no clear call, values can overlap the other calls; inactive = mostly above about 0.92. The list shows a part of the results.

Assay: chemical genetic growth profiling, strain panel (AID 1159580);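 note: tested at 20 µM; growth read once vehicle control cultures reached saturation at 30 °C; 1 = growth at the plate median or of vehicle wells; lower values mean less growth of the strain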
Conditions: growth OD

Measured: normalized growth

NCCCCNCCCN
inactive: S. cerevisiae deletion strains, locus YAL013W, strain DEP1, stronger effect = lower value 1.01 and 0.954 | S. cerevisiae deletion strains, locus YAL040C, strain CLN3, stronger effect = lower value 0.977 | S. cerevisiae deletion strains, locus YBR021W, strain FUR4, stronger effect = lower value 1.11 | S. cerevisiae deletion strains, locus YBR229C, strain ROT2, stronger effect = lower value 0.997 | S. cerevisiae deletion strains, locus YCL029C, strain bik1, stronger effect = lower value 0.95 | S. cerevisiae deletion strains, locus YCL061C, strain MRC1 (second series), stronger effect = lower value 0.982 | S. cerevisiae deletion strains, locus YDL035C, strain GPR1, stronger effect = lower value 1.02 | S. cerevisiae deletion strains, locus YDL074C, strain BRE1, stronger effect = lower value 0.98 | S. cerevisiae deletion strains, locus YDL101C, strain DUN1, stronger effect = lower value 0.981 | S. cerevisiae deletion strains, locus YDL134C, strain PPH21, stronger effect = lower value 1.01 | S. cerevisiae deletion strains, locus YDL185W, strain tfp1, stronger effect = lower value 0.946 | S. cerevisiae deletion strains, locus YDL192W, strain arf1, stronger effect = lower value 0.983 | S. cerevisiae deletion strains, locus YDR101C, strain arx1, stronger effect = lower value 0.988 | S. cerevisiae deletion strains, locus YDR150W, strain NUM1, stronger effect = lower value 0.978 and 1 | S. cerevisiae deletion strains, locus YDR162C, strain NBP2, stronger effect = lower value 0.998 | S. cerevisiae deletion strains, locus YDR318W, strain mcm21, stronger effect = lower value 0.987 | S. cerevisiae deletion strains, locus YDR363W, strain ESC2, stronger effect = lower value 0.971 | S. cerevisiae deletion strains, locus YDR388W, stronger effect = lower value 0.996 | S. cerevisiae deletion strains, locus YDR502C, strain sam2, stronger effect = lower value 1.01 | S. cerevisiae deletion strains, locus YEL061C, strain CIN8, stronger effect = lower value 0.995 | S. cerevisiae deletion strains, locus YER002W, strain NOP16, stronger effect = lower value 0.991 | S. cerevisiae deletion strains, locus YER110C, stronger effect = lower value 0.979 | S. cerevisiae deletion strains, locus YER155C, strain BEM2, stronger effect = lower value 1.01 | S. cerevisiae deletion strains, locus YER167W, strain BCK2, stronger effect = lower value 1 | S. cerevisiae deletion strains, locus YGL078C, strain dbp3, stronger effect = lower value 0.981 | S. cerevisiae deletion strains, locus YGL086W, strain mad1, stronger effect = lower value 0.996 | S. cerevisiae deletion strains, locus YGL248W, strain PDE1, stronger effect = lower value 1 | S. cerevisiae deletion strains, locus YGR078C, strain PAC10, stronger effect = lower value 0.972 | S. cerevisiae deletion strains, locus YGR135W, strain pre9, stronger effect = lower value 0.999 | S. cerevisiae deletion strains, locus YGR229C, strain SMI1, stronger effect = lower value 0.991 | S. cerevisiae deletion strains, locus YGR252W, strain gcn5, stronger effect = lower value 1.13 | S. cerevisiae deletion strains, locus YHR030C, strain SLT2, stronger effect = lower value 0.985 and 0.976 | S. cerevisiae deletion strains, locus YHR079C, strain IRE1 (second series), stronger effect = lower value 0.981 | S. cerevisiae deletion strains, locus YHR079C, strain IRE1, stronger effect = lower value 0.985 | S. cerevisiae deletion strains, locus YHR094C, strain hxt1, stronger effect = lower value 0.972 | S. cerevisiae deletion strains, locus YHR129C, strain ARP1, stronger effect = lower value 0.989 | S. cerevisiae deletion strains, locus YHR200W, strain rpn10, stronger effect = lower value 0.992 | S. cerevisiae deletion strains, locus YIL066C, strain RNR3, stronger effect = lower value 0.99 | S. cerevisiae deletion strains, locus YIL073C, strain SPO22, stronger effect = lower value 0.722 | S. cerevisiae deletion strains, locus YIR030C, strain dcg1, stronger effect = lower value 0.99 | S. cerevisiae deletion strains, locus YJL095W, strain BCK1, stronger effect = lower value 0.977 and 1.02 | S. cerevisiae deletion strains, locus YJL134W, strain LCB3, stronger effect = lower value 0.995 | S. cerevisiae deletion strains, locus YJL168C, strain set2, stronger effect = lower value 0.991 | S. cerevisiae deletion strains, locus YJL187C, strain SWE1 (second series), stronger effect = lower value 0.964 | S. cerevisiae deletion strains, locus YJR043C, strain POL32, stronger effect = lower value 1 | S. cerevisiae deletion strains, locus YJR066W, strain TOR1, stronger effect = lower value 0.931 | S. cerevisiae deletion strains, locus YJR075W, strain HOC1, stronger effect = lower value 0.995 and 1 | S. cerevisiae deletion strains, locus YKL009W, strain mrt4, stronger effect = lower value 0.991 | S. cerevisiae deletion strains, locus YKL068W, stronger effect = lower value 0.977 | S. cerevisiae deletion strains, locus YKL085W, strain MDH1 (second series), stronger effect = lower value 0.985 | S. cerevisiae deletion strains, locus YKL085W, strain MDH1, stronger effect = lower value 0.985 | S. cerevisiae deletion strains, locus YKL190W, strain CNB1, stronger effect = lower value 0.988 | S. cerevisiae deletion strains, locus YKR001C, strain vps1, stronger effect = lower value 0.971 | S. cerevisiae deletion strains, locus YLR039C, strain RIC1, stronger effect = lower value 0.973 | S. cerevisiae deletion strains, locus YLR058C, strain SHM2, stronger effect = lower value 0.985 | S. cerevisiae deletion strains, locus YLR102C, strain apc9, stronger effect = lower value 0.991 | S. cerevisiae deletion strains, locus YLR113W, strain HOG1, stronger effect = lower value 1.05 | S. cerevisiae deletion strains, locus YLR262C, strain YPT6, stronger effect = lower value 0.96 | S. cerevisiae deletion strains, locus YLR268W, strain sec22, stronger effect = lower value 0.928 | S. cerevisiae deletion strains, locus YLR330W, strain CHS5, stronger effect = lower value 0.991 | S. cerevisiae deletion strains, locus YLR342W, strain FKS1 (second series), stronger effect = lower value 1.04 | S. cerevisiae deletion strains, locus YLR371W, strain rom2, stronger effect = lower value 0.979 | S. cerevisiae deletion strains, locus YLR418C, strain cdc73, stronger effect = lower value 1.01 | S. cerevisiae deletion strains, locus YML016C, strain PPZ1, stronger effect = lower value 0.988 | S. cerevisiae deletion strains, locus YML124C, strain tub3, stronger effect = lower value 0.986 | S. cerevisiae deletion strains, locus YMR078C, strain ctf18, stronger effect = lower value 0.999 | S. cerevisiae deletion strains, locus YMR223W, strain ubp8, stronger effect = lower value 1.03 | S. cerevisiae deletion strains, locus YMR263W, strain SAP30, stronger effect = lower value 0.978 and 0.977 | S. cerevisiae deletion strains, locus YMR307W, strain GAS1, stronger effect = lower value 1.12 and 0.988 | S. cerevisiae deletion strains, locus YNL067W, strain RPL9B, stronger effect = lower value 0.972 | S. cerevisiae deletion strains, locus YNL128W, strain TEP1, stronger effect = lower value 1.01 | S. cerevisiae deletion strains, locus YNL153C, strain GIM3, stronger effect = lower value 0.971 and 1.03 | S. cerevisiae deletion strains, locus YNL175C, strain NOP13, stronger effect = lower value 1 | S. cerevisiae deletion strains, locus YNL183C, strain NPR1, stronger effect = lower value 0.959 | S. cerevisiae deletion strains, locus YNL197C, strain WHI3, stronger effect = lower value 0.988 | S. cerevisiae deletion strains, locus YNL224C, strain SQS1, stronger effect = lower value 0.98 | S. cerevisiae deletion strains, locus YNL233W, strain BNI4, stronger effect = lower value 0.98 | S. cerevisiae deletion strains, locus YNL250W, strain rad50, stronger effect = lower value 0.962 | S. cerevisiae deletion strains, locus YNL271C, strain bni1, stronger effect = lower value 0.977 | S. cerevisiae deletion strains, locus YNL298W, strain CLA4, stronger effect = lower value 0.981 | S. cerevisiae deletion strains, locus YNL307C, strain MCK1, stronger effect = lower value 0.975 | S. cerevisiae deletion strains, locus YNL322C, strain KRE1, stronger effect = lower value 0.988 and 0.982 | S. cerevisiae deletion strains, locus YNR052C, strain pop2, stronger effect = lower value 0.995 | S. cerevisiae deletion strains, locus YOL006C, strain TOP1, stronger effect = lower value 0.776 | S. cerevisiae deletion strains, locus YOL012C, strain htz1 0.74 | S. cerevisiae deletion strains, locus YOL147C, strain pex11, stronger effect = lower value 0.982 | S. cerevisiae deletion strains, locus YOR061W, strain CKA2, stronger effect = lower value 0.996 | S. cerevisiae deletion strains, locus YOR069W, strain VPS5, stronger effect = lower value 0.996 | S. cerevisiae deletion strains, locus YOR083W, strain WHI5 (second series), stronger effect = lower value 0.915 | S. cerevisiae deletion strains, locus YOR136W, strain idh2, stronger effect = lower value 0.996 | S. cerevisiae deletion strains, locus YOR144C, strain elg1, stronger effect = lower value 0.996 | S. cerevisiae deletion strains, locus YOR184W, strain ser1, stronger effect = lower value 0.953 | S. cerevisiae deletion strains, locus YOR231W, strain MKK1, stronger effect = lower value 0.989 | S. cerevisiae deletion strains, locus YOR316C, strain cot1, stronger effect = lower value 0.979 | S. cerevisiae deletion strains, locus YPL055C, strain LGE1, stronger effect = lower value 1.03 | S. cerevisiae deletion strains, locus YPL241C, strain CIN2, stronger effect = lower value 0.997 | S. cerevisiae deletion strains, locus YPL256C, strain CLN2, stronger effect = lower value 0.974 | S. cerevisiae deletion strains, locus YPR119W, strain clb2, stronger effect = lower value 0.979 | S. cerevisiae deletion strains, locus YPR141C, strain kar3, stronger effect = lower value 0.991 | S. cerevisiae deletion strains, locus YPR163C, strain tif3, stronger effect = lower value 0.984 | S. cerevisiae deletion strains, locus YPR167C, strain met16, stronger effect = lower value 0.982 | S. cerevisiae deletion strains, strain wtn01, stronger effect = lower value 0.993 | S. cerevisiae strains, strain wild type, stronger effect = lower value 1.01
